# An excerpt weighted towards active compounds, which were near 3.4% of everything screened.
# GPR151 activ: activates the human receptor GPR151; Q8TDV0; 650,000 tested, 1% active; activation, % at 11.2 µM; PathHunter beta-arrestin GPR151 cells, luminescence; in the data active = activation above about 4.9%;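 also: 0% = median of compound wells and 100% = cells with positive control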
# MITF inh: inhibitors of human MITF; inhibition, % at 2.6 µM; AlphaScreen MITF homodimerization, bead proximity signal; 650,000 tested, 0.91% active; in the data active = inhibition above about 50%;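 also: 0% = vehicle wells with protein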
# Target sequence (O75030 whole entry, looked up): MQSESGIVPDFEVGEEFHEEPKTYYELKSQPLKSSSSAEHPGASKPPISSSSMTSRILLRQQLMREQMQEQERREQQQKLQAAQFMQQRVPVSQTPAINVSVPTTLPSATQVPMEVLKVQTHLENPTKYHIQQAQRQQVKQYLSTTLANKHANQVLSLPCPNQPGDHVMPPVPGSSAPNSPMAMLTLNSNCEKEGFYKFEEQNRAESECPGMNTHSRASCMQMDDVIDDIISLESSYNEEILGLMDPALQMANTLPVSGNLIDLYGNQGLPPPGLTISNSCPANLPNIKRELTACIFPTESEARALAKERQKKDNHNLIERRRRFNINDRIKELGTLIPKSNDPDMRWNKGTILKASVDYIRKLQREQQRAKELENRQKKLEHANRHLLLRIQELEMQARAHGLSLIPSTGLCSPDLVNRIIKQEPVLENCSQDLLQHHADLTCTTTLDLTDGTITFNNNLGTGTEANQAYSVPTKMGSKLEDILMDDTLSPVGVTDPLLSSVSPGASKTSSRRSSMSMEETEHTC
# TEAD-YAP block: TEAD-YAP interaction inhibition; HEK-TIYL cells, TEAD-Gal4/YAP UAS-luciferase luminescence; 640,000 tested, 1.4% active; AID 1259422; inhibition, % at 9.12 µM; in the data active = inhibition above about 32%;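 also: 0% = median of test compound wells and 100% = reference inhibitor wells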
# FBW7 act: activators of human E3 ligase FBW7. Q969H0. AlphaScreen FBW7–phospho-cyclin E peptide binding, activator screen. normalized activity (activation), % at 26.1 µM. 650,000 tested, 0.13% active. AID 1259310; in the data active = normalized activity above about 1.9%;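 also: purified mutant Fbw7 with reduced substrate affinity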
# MITF confirm: confirmation of human MITF inhibitors; 4,700 tested, 16% active; AID 1259372; AlphaScreen MITF homodimerization, biotin/His-MITF beads; shares compounds with MITF inh; inhibition, % at 2.6 µM;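 active = inhibition above a cutoff derived from the DMSO control wells, cut at about 28% in these data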;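 also: 0% = MITF dimer wells with DMSO only; inhibitors lower the bead chemiluminescence by keeping MITF from dimerizing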
# AlphaScreen DR: optically interferes with AlphaScreen signal in dose response; AID 1259373; IC50, µM; shares compounds with MITF inh; 480 tested, 6% active; AlphaScreen optical interference counterscreen, cell-free; call rule not given here
# AlphaScreen intf2: optically interferes with AlphaScreen signal | shares compounds with MITF inh | LysRS AlphaScreen counterscreen, signal interference, triplicate | inhibition, % at 2.6 µM | 4,700 tested, 7.6% active;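 active = inhibition above a cutoff derived from the DMSO control wells, cut at about 30% in these data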
# An asterisk follows results filed as active; / = no result given; ! = a repeat was not active.
SMILES,GPR151 activ,MITF inh,TEAD-YAP block,FBW7 act,MITF confirm,AlphaScreen intf2,others
CC(=O)Nc1ccc(S(=O)(=O)N2CCN(Cc3ccccc3C(F)(F)F)CC2)cc1,1,70*,1,0,4,7,
O=[N+]([O-])c1ccc(C2Nc3ccc(Br)cc3C(c3ccccc3)O2)cc1 (configuration not stated),2,57*,6,0,-4,2,
Cc1ccccc1/C=C1\N=C(c2cc(C3=N/C(=C/c4ccccc4C)C(=O)O3)cc(C3=N/C(=C/c4ccccc4C)C(=O)O3)c2)OC1=O,0,59*,-2,0,46*,12,
Cc1ccc(C(C)C)cc1OCCOCCN1CCCC1,-2,54*,4,0,-5,-14,
O=C(CSc1nnc(-c2cccc(F)c2)o1)N1CCc2ccccc21,0,-12,6,0,/,/,
Cc1ccc(S(=O)(=O)N2CCN(CC3CC4C=CC3C4)CC2)cc1 (configuration not stated),2,68*,-52,0,-3,-2,
O=C(CN1CC(=O)N2CCCC2C1=O)NCc1ccccc1 (configuration not stated),-2,12,5,0,/,/,
COc1ccc(OC)c(NC(=O)CN(C)CC(=O)Nc2ccccc2Br)c1,0,74*,-6,0,15,17,
O=C(COc1cccc2ccccc12)Nc1cccc(S(=O)(=O)NC2=NCCC2)c1,-1,13,5,0,/,/,
CCOc1ccc(C2C(C#N)=C(N)OC3=C2C(=O)CCC3)cc1 (configuration not stated),0,54*,-6,0,3,-4,
Cc1ccc(-n2nc3c(c2NC(=O)c2cccc(Cl)c2)CSC3)c(C)c1,1,-8,5,0,/,/,
Cc1ccc(Cn2c(NN)nc3c2c(=O)n(C)c(=O)n3C)cc1,0,0,3,0,/,/,
Cc1ncc(CO)c(/C=N/NC(N)=S)c1O,0,105*,0,0,6,27,
Cc1nc2ccccc2n1CC1CCN(C(=O)CN2C(=O)CCC2=O)CC1,0,65*,-2,0,5,22,
C[C@H]1C(=O)N2CCN(C(=O)NC3CCCCC3)C[C@@H]2C(=O)N1C,-1,78*,8,0,74*,-9,AlphaScreen DR=>6.5
CCC(C)(C)c1ccc(OCCN2CCNCC2)c(Cl)c1,1,61*,-1,0,-8,-6,
Cc1cnc(C)c(N2CCN(C(=O)CC3C(=O)NCCN3Cc3ccc(C)o3)CC2)n1 (configuration not stated),1,0,-22,0,/,/,
COc1ccc(C(=O)N/C(=C\c2ccc(-c3cccc(Cl)c3)o2)C(=O)NCCCN2CCOCC2)cc1,0,5,2,0,/,/,
Cc1c(C(=O)NC2CCCC2)oc2ccc3c(c12)C(=O)CC(C)(C)O3,0,2,-74,0,/,/,
COC(=O)C1=C(C)N(C)C(=O)NC1c1cc(Br)cc(OC)c1OC (configuration not stated),0,-1,1,0,/,/,
CCn1cc(C(=O)N2C[C@H](C(=O)OC)[C@@H](c3ccc(F)cc3)C2)cn1,0,-8,-1,0,/,/,
COc1ccc(C(=O)NC(c2ccc(C)cc2)c2cc(Cl)c3cccnc3c2O)cc1 (configuration not stated),1,15,10,0,/,/,
COc1cc(CN2CCN(Cc3ccc(C(F)(F)F)cc3)CC2)cc(OC)c1OC,0,85*,19,1,4,17,
NC(=O)Cn1cnc2sc3c(c2c1=O)CCC3,0,66*,-6,0,60*,3,AlphaScreen DR=>6.5
Oc1c(Br)cc(CN2CCCCC2)c2cccnc12,0,92*,66*,-1,112*,101*,
SMILES,GPR151 activ,MITF inh,TEAD-YAP block,FBW7 act,MITF confirm,AlphaScreen intf2,others
Cc1c(C(=O)N2CCC(=O)CC2)sc2ncn(CC(=O)N3CCOCC3)c(=O)c12,1,11,-48,1,/,/,
CCC[C@@H]1NC(=O)[C@H]2CN(C(=O)NCc3ccccc3)CCN2C1=O,3,75*,5,0,71*,-4,AlphaScreen DR=>6.5
CCCCCCOc1ccccc1/C=C1/N=C(c2ccc(Cl)cc2)OC1=O,0,8,3,0,/,/,
Cc1cc(-n2c(SCC(=O)NCc3ccco3)nc3n[nH]c(C)c3c2=N)ccc1Cl,5,1,2,0,/,/,
COc1cccc(CN2CCN(Cc3cc(OC)c(OC)cc3[N+](=O)[O-])CC2)c1,0,76*,7,0,11,20,
Cc1ccc(OCCCn2cncn2)c(I)c1,0,54*,-9,0,-13,-5,
CCOC(=O)/C(C#N)=N\Nc1nc2c([nH]1)c(=O)n(C)c(=O)n2C,0,5,-5,0,/,/,
Cc1ccc(NC(=O)Cn2nnc(C(=O)Nc3ccc(F)cc3)c2N)c(C)c1,0,-8,4,0,/,/,
COc1cccc(CN2CCN(C(=O)c3cccnc3)CC2)c1OC,-1,77*,0,0,9,11,
COc1ccc(-n2c(/C=C/N(C)C)c([N+](=O)[O-])c3ccc(O)c(COC(C)=O)c32)cc1,0,15,12,0,/,/,
COc1cc(OC)cc(C(=O)Nc2cc(C(=O)N3CCCC3)ccc2N2CC3CC(C2)c2cccc(=O)n2C3)c1 (configuration not stated),2,-8,-12,0,/,/,
O=Cc1cccc(OCCCn2cnc3ccccc32)c1,2,66*,14,0,26,10,
CC(C)NC(=O)NC(=O)CSc1nnc(N)s1,0,64*,-3,0,1,-3,
c1ccc(C2C3=C(CCCC3)SC3=C2CCCC3)cc1,0,70*,7,0,-1,-7,
CC(C)(C)c1cc(Cl)ccc1OCCn1ccnc1,0,74*,-3,1,5,11,
Cc1c(C)c2ccc(O)c(CN(C)C)c2oc1=O,3,11,4,0,/,/,
O=C(CCc1ccccc1)NC(=S)Nc1ccc2c(c1)C(=O)OC2,0,80*,5,0,7,11,
CCN(CC)CC(=O)Nc1ccc(OC)cc1,-1,52*,-9,1,28*,18,AlphaScreen DR=>6.5
CCN1CCN(CC(=O)Nc2nnc(C)s2)CC1,0,74*,4,0,8,9,
CCCCCC(=O)Nc1ccc(C(=O)OC2CCCCC2)cc1,-1,4,-4,0,/,/,
CCN1CCN(CCC(=O)Nc2ccccc2)CC1,-2,24,8,2,/,/,
O=C1OC(c2cccc(Cl)c2)=N/C1=C\c1cccc(Cl)c1,0,-13,-12,0,/,/,
O=C1N=c2ccc([N+](=O)[O-])cc2=C1c1sc(NS(=O)(=O)c2ccccc2)nc1O,0,64*!,8,0,11,23,
COc1ccccc1NC1CC(=O)N(c2ccc(Br)cc2)C1=O (configuration not stated),0,-5,6,0,/,/,
